Source: PubChem (National Center for Advancing Translational Sciences (NCATS))
FEN1 inhibitor: qHTS Assay for the Inhibitors of Human Flap endonuclease 1 (FEN1) | 390,000 tested, 0.35% active | Recombinant FEN1 flap cleavage, fluorescence, 15 min | AID 588795, 2011 | Potency, µM (series often up to 114 µM), usual class: inhibitors | P39748; further: nearly all actives have a fitted effect of over 65% in size
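With each library titrated from low to high concentration, compounds met 10 nM FEN1 for 15 min at room temperature before 50 nM substrate was added; readings at 0 and 15 min fed four-parameter Hill curve fits.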
Pol eta inh-1: qHTS for Inhibitors of Polymerase Eta; recombinant Pol eta, fluorescent DNA replication assay; Potency, µM (doses to about 114 µM), hits mostly inhibitors; 390,000 tested, 1.2% active
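Pol eta at 10 nM preincubated with compounds 15 min at room temperature; reaction started with fluorescent substrate (50 nM final) and read kinetically at 0 and 10 min.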
POLB inh: qHTS Assay for Inhibitors of DNA Polymerase Beta. P06746. Pol beta primer extension/strand displacement, fluorescence kinetic. Potency, µM (doses to about 114 µM), usual class: inhibitors. 340,000 tested, 1.3% active. AID 485314, 2010
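Curves were derived by four-parameter Hill fits of normalized qHTS data. The kinetic fluorescent primer-extension read was taken at 0 and 10 min after 50 nM substrate, following a 15 min room-temperature preincubation of 10 nM enzyme with compounds.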
POLI inh: qHTS for Inhibitors of Polymerase Iota; DNA polymerase iota (Homo sapiens), Q9UNA4; 390,000 tested, 1% active; Potency, µM (series often up to 115 µM), actives largely listed as inhibitors; Pol iota fluorescent replication assay, 10 min; AID 588590, 2011
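Fluorescent replication assay read twice, at 0 min and 10 min after adding 50 nM (final) substrate. Enzyme (10 nM) and compounds were first incubated 15 min at room temperature; enzyme-free buffer wells were negative controls.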
Pol kappa inh-1: qHTS for Inhibitors of Polymerase Kappa; DNA polymerase kappa (Homo sapiens), Q9UBT6; purified Pol kappa, fluorescent DNA synthesis assay, 10 min; Potency, µM (titrated, usually from 107 µM), most hits filed as inhibitors; 400,000 tested, 0.53% active; AID 588579, 2011
Target sequence (Q9UBT6 whole entry, looked up): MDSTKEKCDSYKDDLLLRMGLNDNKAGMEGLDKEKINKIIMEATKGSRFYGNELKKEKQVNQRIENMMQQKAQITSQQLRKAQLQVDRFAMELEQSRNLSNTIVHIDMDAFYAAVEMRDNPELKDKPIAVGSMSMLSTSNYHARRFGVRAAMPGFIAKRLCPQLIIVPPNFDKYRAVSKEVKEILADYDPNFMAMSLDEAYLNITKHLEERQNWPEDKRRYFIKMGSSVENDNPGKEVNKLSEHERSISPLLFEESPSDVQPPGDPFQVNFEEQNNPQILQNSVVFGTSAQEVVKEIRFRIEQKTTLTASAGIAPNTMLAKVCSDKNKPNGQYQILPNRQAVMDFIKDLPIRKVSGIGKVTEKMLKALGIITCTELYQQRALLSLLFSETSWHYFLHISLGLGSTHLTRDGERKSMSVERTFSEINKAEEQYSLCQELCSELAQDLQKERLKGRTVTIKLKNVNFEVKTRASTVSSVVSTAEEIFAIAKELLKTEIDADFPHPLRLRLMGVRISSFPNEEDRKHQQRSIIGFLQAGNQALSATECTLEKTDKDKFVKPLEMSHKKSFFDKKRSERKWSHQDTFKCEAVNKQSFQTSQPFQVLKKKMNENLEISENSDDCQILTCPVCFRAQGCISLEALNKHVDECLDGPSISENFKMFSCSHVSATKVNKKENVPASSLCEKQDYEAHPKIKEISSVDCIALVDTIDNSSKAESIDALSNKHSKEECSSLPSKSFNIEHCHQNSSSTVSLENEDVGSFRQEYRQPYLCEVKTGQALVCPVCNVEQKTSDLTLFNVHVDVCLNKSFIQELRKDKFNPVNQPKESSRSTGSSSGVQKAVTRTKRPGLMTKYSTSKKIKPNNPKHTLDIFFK
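First, compounds were pin-transferred onto 10 nM Pol kappa. After 15 min at room temperature, substrate was added to 50 nM final. Fluorescence was then measured kinetically at 0 and 10 min.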
WRN helicase inh: qHTS for Inhibitors of WRN Helicase. 360,000 tested, 0.46% active. Bifunctional 3'-5' exonuclease/ATP-dependent helicase WRN (Homo sapiens), Q14191. WRN helicase unwinding, fluorescent forked duplex, kinetic. AID 651768, 2012. Potency, µM (series often up to 114 µM), usual class: inhibitors; further: nearly all actives have a fitted effect of over 55% in size
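Primary qHTS, 1536-well format. 20 nM WRN + compound, 15 min RT; start with 100 nM forked fluorophore/quencher duplex, 2 mM ATP (final); kinetic read ex 525/em 598 nm.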
GALK confirm: Confirmation Assay for Inhibitors of Human Galactokinase (GALK). shares compounds with Pol eta inh-1. purified GALK, Kinase-Glo ATP depletion luminescence. Potency, µM (doses to about 115 µM), actives largely listed as inhibitors. 150 tested, 70% active. AID 2015, 2009
Redox cycling: Confirmatory Assay for Inhibitors of Human Galactokinase (GALK): Phenol-HRP redox assay counterscreen | shares compounds with Pol eta inh-1 | Phenol red-HRP H2O2 redox cycling, absorbance 600 nm | AID 2035, 2009 | 150 tested, 40% active | Potency, µM (highest dose often 115 µM), usual class: inhibitors
HEK293 tox: Secondary Assay for Inhibitors of Human Galactokinase (GALK): HEK-293 Cell Viability Assay | shares compounds with Pol eta inh-1 | HEK-293 viability, ATP luminescence (CellTiter-Glo), 24/48 h | Potency, µM (titrated, usually from 46.1 µM), actives largely listed as inhibitors | 170 tested, 10% active
Pol kappa inh-2: qHTS for Inhibitors of Polymerase Kappa: Confirmatory Assay for Cherry-picked Compounds | 920 tested, 76% active | shares compounds with Pol eta inh-1 | AID 720501, 2013 | purified Pol-kappa, fluorescent strand-displacement substrate | Potency, µM, usual class: inhibitors
Pol eta inh-2: qHTS for Inhibitors of Polymerase Eta: Confirmatory Assay for Cherry-picked Compounds | shares compounds with Pol eta inh-1 | Pol eta primer extension, TAMRA/BHQ fluorescence, 10 min | Potency, µM, usual class: inhibitors | 2,600 tested, 64% active | AID 720502, 2013
Numbers stand for hits; n = inactive; u = inconclusive; x = not tested or not shown; [ ] = another dose, or the depositor's remark. Hits are enriched below; roughly 2.4% of the tested compounds scored in any of these assays. The call rests on the fitted dose curve; in most records, active means well fitted curve in the direction sought with a large enough effect; inconclusive means small, poorly fitted or top-dose-only effect, or another doubt; inactive means no such curve, though single readings can be large; an effect the other way counts as inactive or inconclusive.

SMILES | FEN1 inhibitor | Pol eta inh-1 | POLB inh | POLI inh | Pol kappa inh-1 | WRN helicase inh | Pol eta inh-2 | others
O=C1C(C2=C(O)c3ccccc3C2=O)=Nc2ccccc21 | n | 31.6µM | n | n | n | n | x | GALK confirm=23.7µM;Redox cycling=14.9µM;HEK293 tox=n
CCCCn1c(N)c(N(CC(C)C)C(=O)c2cc(=O)[nH]c3ccccc23)c(=O)[nH]c1=O | n | n | x | n | n | n | x
O=C(NNC(=O)c1ccccc1C(=O)O)c1cc2ccccc2o1 | n | n | n | u | n | n | x | GALK confirm=33.5µM;Redox cycling=n;HEK293 tox=n
O=C(NCCc1ccccc1)c1ccc2c(=O)[nH]c3c(C(=O)NCC4CCCO4)sc(=S)n3c2c1 (stereo not drawn) | u | n | n | u | u | n | x | GALK confirm=38µM;Redox cycling=n;HEK293 tox=n
COc1ccc(N(CC(=O)NCc2ccccc2Cl)S(=O)(=O)c2c(C)nn(C)c2C)cc1 | n | n | n | n | n | x | x
CN(C)c1nc2c(Br)c(Br)c(Br)c(Br)c2[nH]1 | x | n | n | u | n | x | x
Cc1nn(-c2ccccc2)c(-n2cccc2)c1C(=O)NCCCN1CCN(c2ccccc2F)CC1 | n | n | n | n | n | x | x
O=C(Nc1ccc2nc(-c3ccccc3)[nH]c2c1)c1cccs1 | n | n | n | n | n | n | x
O=[N+]([O-])c1cc([N+](=O)[O-])c2oc(-c3ccccc3)c(Br)c2c1O | 44.7µM | 25.1µM | 28.2µM | u | u | u | x | GALK confirm=53µM;Redox cycling=n;HEK293 tox=n
Cc1ccc(C(c2sc3nc(-c4ccco4)nn3c2O)N2CCN(c3ccc(F)cc3)CC2)cc1 (stereo not drawn) | n | n | n | n | n | x | x
COc1ccccc1C(=O)Nc1ccccc1OCc1cc(=O)n2c(C)csc2n1 | n | n | n | n | n | x | x
C[C@@H]1[C@H](C)CC[C@@]2(C(=O)O)CC[C@]3(C)C(=CC[C@H]4[C@@]5(C)CC[C@@H](O)C(C)(C)[C@@H]5CC[C@@]43C)[C@@H]12 | x | x | x | x | n[12 µM] | x | x
COc1ccc(C(=O)Nc2nc3c(s2)Cc2cc(OC)ccc2-3)cc1 | n | u | n | u | n | n | x
O=C(O)c1ccc(Cl)c(S(=O)(=O)Nc2ccc3cn[nH]c3c2)c1 | n | 17.8µM | 22.4µM | u | u | n | u
O=C(Oc1cccc([N+](=O)[O-])c1)c1ccc2c(=O)n3c(nc2c1)CCC3 | n | 28.2µM | x | 39.8µM | u | n[11.6 µM] | 75.7
Cc1cccc(CSc2ncc(Cl)c(C(=O)Nc3sc4c(c3C#N)CCCC4)n2)c1 | n | n | n | n | n | x | x
CC(C)Cn1c(N)c(C(=O)COC(=O)C2Cc3ccccc3CN2S(C)(=O)=O)c(=O)n(C)c1=O (stereo not drawn) | n | 22µM | x | 45µM | u | u | u | Pol kappa inh-2=u
Cc1cnccn1 | n | x | x | n | n | x | x
O=C(O)c1cccc(NC(=S)NC(NC(=O)c2ccccc2[N+](=O)[O-])C(Cl)(Cl)Cl)c1 (stereo not drawn) | n | n | n | n | n | n | x
Cc1ccc(/C=c2\sc3nc(-c4cccnc4)nn3c2=O)cc1 | n | 10µM | u | u | n | u | u
COC(=O)CC[C@H](N)C(=O)O | x | x | x | x | n[19.4 µM] | x | x
O=c1c(C(c2c(O)nc3n(c2=O)CCS3)c2cccc3ccccc23)c(O)nc2n1CCS2 | n | 22µM | u | u | 40µM | u | u
COc1cccc(CNC(=O)C2CCN(Cc3cc4ccccc4n3Cc3ccc(C)cc3)CC2)c1 | n | n | n | n | n | x | x
COc1cc(/C=C/C(=O)O)cc(S(=O)(=O)Nc2ccccc2C(=O)NCc2ccco2)c1OC | n | 22.4µM | x | u | u | n[11.6 µM] | u
CC(Sc1ccsc1[N+](=O)[O-])C(=O)N1CCN(c2ccccn2)CC1 (stereo not drawn) | n | 35µM | n | u | u | n[11.6 µM] | 76
SMILES | FEN1 inhibitor | Pol eta inh-1 | POLB inh | POLI inh | Pol kappa inh-1 | WRN helicase inh | Pol eta inh-2 | others
O=C(N/N=C/c1cccc(O)c1)c1cc(-c2ccc3c(c2)OCO3)n[nH]1 | n | n | u | u | n | n | x
COc1cc(/C=C2\C(=O)N(c3cccc(C(=O)O)c3)N=C2C)ccc1OCc1ccccc1 | x | 32µM | x | x | x | 2.7µM | u
COc1ccccc1NC(=O)C(=O)NCCc1csc(-c2cccc(F)c2)n1 | n | n | n | n | n | x | x
CCOC(=O)/C=C1\CN(Cc2ccc(OC)cc2)S(=O)(=O)c2ccc(C(F)(F)F)cc21 | n | x | x | u | n | x | x
COC(=O)C(C(C)=O)C1=C/C(=N\S(=O)(=O)c2ccc(C)cc2)c2ccccc2C1=O (stereo not drawn) | n | n | n | n | n | n | x
Cc1cc(/C=C2\SC(=S)NC2=O)c(C)n1-c1ccc(O)cc1 | n | 50µM | 50µM | u | u | u | x | Pol kappa inh-2=u
CC(=O)c1ccc2noc(-c3ccccc3)c2c1 | n | n | n | n | n | n | x
Cc1cnc(C(=O)NCC(=O)Nc2ccccc2Br)cn1 | n | 32µM | x | 18µM | u | n[11.6 µM] | u | Pol kappa inh-2=u
CC(N)(COP(=O)(O)O)C(=O)O (stereo not drawn) | x | x | x | x | n[19.4 µM] | x | x
CC(=O)Nc1ccc2nc3c(=O)n(C)c(=O)n(C)c3nc2c1 | u | 35µM | u | 10µM | u | 10µM | 85
CC1CCC2(C1)N=C(Nc1nc3ccccc3o1)NC1=C2C(=O)CCC1 (stereo not drawn) | x | x | x | x | x | x | x | HEK293 tox=u
CCC[C@H](NC(C)=O)C(=O)N[C@H]1CC(=O)ONCCCC[C@@H](C(N)=O)NC(=O)[C@H](Cc2c[nH]c3ccccc23)NC(=O)[C@H](CCCN=C(N)N)NC(=O)[C@@H](Cc2ccc3ccccc3c2)NC(=O)[C@H](Cc2cnc[nH]2)NC1=O | x | x | x | x | n | x | x
COc1cc(/C=C2\C(=N)N3N=C(S(C)(=O)=O)SC3=NC2=O)cc(OC)c1OCCOc1ccccc1C | n | 25µM | u | u | n | u | u | Pol kappa inh-2=u
CC(C)CC(CSc1ccc(Br)cc1)N1CCN(CCc2ccccc2)CCC1=O (stereo not drawn) | u | x | x | n | n | x | x
